From PubChem
Sampled rows, rich in hits. Any-hit rate of the full collection: about 3.3%.
Candida biofilm – kills Candida albicans biofilms. C. albicans biofilm + clotrimazole, Alamar Blue. inhibition, % at 6 µM. 0.14% of 85,000 active. AID 834;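 active = inhibition above 20%; inactive = inhibition below 20%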;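 also: preformed 24 hr biofilms exposed to compound for 48 hr; 0% = biofilm without compound and 100% = blank killed by clotrimazole plus chlorhexidine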
ERb SRC1 inh – blocks coactivator binding to human estrogen receptor beta | inhibition, % at 25.6 µM | 1.3% of 86,000 active | TR-FRET ER-beta LBD / SRC1-Cy5 peptide binding; receptor agonist-loaded with 1 µM estradiol | Q92731 | AID 633;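 active = compounds whose percent inhibition of the receptor-coactivator binding signal exceeds about 50% in the single-dose screen, limit read from the data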;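 also: 0% = receptor plus peptide wells without compound and 100% = peptide-only wells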
FAK inh – blocks human focal adhesion kinase activity; Q05397; biochemical FAK kinase activity assay; inhibition, %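 (tested at 7 µM)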; 0.84% of 97,000 active; AID 727;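 also: 0% = DMSO and 100% = reference compound high control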
Smad3 FoxH1 inh – Smad3 (human) transcription factor binding inhibition; AID 630; P84022; 0.29% of 88,000 active; inhibition, % at 25 µM; TR-FRET Smad3/Dy647-FoxH1 peptide binding, europium anti-His;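 active = compounds that reduce the energy-transfer binding signal between the protein and its labelled peptide by more than half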;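 also: 0% = Smad3 plus labelled peptide maximal FRET and 100% = peptide-only background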
Target sequence (P84022 whole entry, looked up): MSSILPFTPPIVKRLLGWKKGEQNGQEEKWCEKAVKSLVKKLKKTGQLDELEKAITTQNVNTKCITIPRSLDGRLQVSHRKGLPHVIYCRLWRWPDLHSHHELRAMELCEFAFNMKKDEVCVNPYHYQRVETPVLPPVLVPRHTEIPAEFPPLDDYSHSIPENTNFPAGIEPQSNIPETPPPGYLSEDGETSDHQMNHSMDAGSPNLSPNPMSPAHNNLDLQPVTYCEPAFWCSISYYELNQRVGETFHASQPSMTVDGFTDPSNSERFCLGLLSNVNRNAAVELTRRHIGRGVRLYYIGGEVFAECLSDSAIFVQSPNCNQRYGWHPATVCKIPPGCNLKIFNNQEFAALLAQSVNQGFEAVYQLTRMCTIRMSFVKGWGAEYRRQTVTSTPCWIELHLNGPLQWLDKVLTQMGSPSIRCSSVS
ERa SRC1 pot – ER-alpha (human) coactivator binding potentiation; P03372; TR-FRET ERalpha-LBD/SRC-Cy5 coactivator binding, 2 h; 100 = basal binding, no effect; coactivator binding (% of control), % at 25.6 µM; 1.3% of 86,000 active; in the data active = activity above about 200%;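 also: binding measured in presence of low estradiol as agonist stimulus; 0% = peptide alone without receptor and 100% = receptor with peptide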
ERa coact inh – blocks coactivator binding to human estrogen receptor alpha | AID 629 | P03372 | 1.7% of 86,000 active | inhibition, % at 25.6 µM | TR-FRET ER-alpha LBD / SRC-1 peptide, estradiol-bound; in the data active = inhibition above about 50%;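 also: 0% = receptor plus peptide control and 100% = peptide only without receptor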
FAK inh conf – FAK (human) inhibition confirmed. 28% of 750 active. AID 794. FAK kinase biochemical inhibition assay. inhibition, % at 7 µM. shares compounds with FAK inh
* hit, by the source's call; . = no result given; [ ] = another dose, or the depositor's remark. Rule as the data show it, unless noted: active = inhibition above about 19%; inactive = the rest.

SMILES | Candida biofilm | ERb SRC1 inh | FAK inh | Smad3 FoxH1 inh | ERa SRC1 pot | ERa coact inh | others
COc1ccc(CCn2c(=S)[nH]c3cc(C(=O)NCc4ccco4)ccc3c2=O)cc1OC | 1 | 55*[fluorescence artefact?] | 35* | 16 | 88 | 71*[fluorescence artefact?] | FAK inh conf=12
O=C(Nc1nc(-c2ccc(S(=O)(=O)N3CCCCCC3)cc2)cs1)c1cccs1 | 6 | -4 | -4 | 5 | 570*[fluorescence artefact?] | -33
Nc1ncnc2oc(-c3ccco3)c(-c3ccco3)c12 | 7 | 88*[fluorescence artefact?] | 54* | 5 | 13 | 94*[fluorescence artefact?] | FAK inh conf=32*
CC(C(=O)O)N1C(=O)/C(=C/C=C/c2ccco2)SC1=S (centres undefined) | . | . | 100* | . | . | . | FAK inh conf=23*
COC(=O)c1ccccc1NC(=O)Cn1cnc2cc(C)c(C)cc21 | 3 | -3 | -1 | 13 | 103 | 5
COC(=O)CSc1nc2cc(OC)ccc2cc1C#N | 6 | -2 | 2 | 14 | 129 | 21
O=C1NC(=S)N/C1=C/c1ccc(-c2c(Br)cc([N+](=O)[O-])cc2Br)o1 | . | . | 36* | . | . | . | FAK inh conf=11
CC(C)OCCCn1c(=N)c(C(N)=S)cc2c(=O)n3ccccc3nc21 | 7 | 16 | 32* | 0 | 101 | 38 | FAK inh conf=6
O=c1c(/C=N/O)c(Nc2ccccc2)nc2ccccn12 | 4 | 9 | 50* | -3 | 104 | 3 | FAK inh conf=31*
Nc1nc(Cc2ccccc2)nc(Cc2ccccc2)c1-c1ccccc1 | . | . | . | 5 | . | .
NC(=O)CSc1nnc(CCc2nc3ccccc3[nH]2)n1-c1ccccc1 | 0 | -4 | 0 | 3 | 101 | -2
CC1=C(C(N)=O)C(c2ccncc2)n2nc(-c3ccccc3Cl)nc2N1 (centres undefined) | 21* | 3 | 3 | -10 | 123 | -3
O=P(O)(O)c1ccccc1OCCOCCOc1ccccc1P(=O)(O)O | 5 | -18 | . | 12 | 93 | -22
Clc1ccc2[nH]c3c(c2c1)CCc1cn[nH]c1-3 | -2 | 5 | 20* | -1 | 59 | 20 | FAK inh conf=7
NC(N)=N/N=C(/c1ccc(Cl)cc1)C1CC1 | . | . | . | -12 | . | .
O=P(O)(O)c1ccccc1OCCCCCOc1ccccc1P(=O)(O)O | -2 | -5 | 88* | 0 | 83 | -8 | FAK inh conf=66*
C=CCc1ccc(OCCOc2cccc3ccc(C)nc23)c(OC)c1 | . | . | 1 | . | . | .
COc1ccc(S(=O)(=O)N(C)c2c(C)n(C)n(-c3ccccc3)c2=O)cc1OC | 12 | -4 | 1 | 4 | 111 | -2
Cc1cc([N+](=O)[O-])c2[nH]c(C(=O)N/N=C/c3ccccc3C(=O)O)c(-c3ccccc3)c2c1 | . | . | 29* | . | . | . | FAK inh conf=-5
CCOC(=O)C(C(=O)N(C)C)c1ncc(C(F)(F)F)cc1Cl (centres undefined) | . | . | 78* | . | . | . | FAK inh conf=-3
O=C(O)[C@H](CCc1ccccc1)N1C(=O)c2ccccc2C1=O | . | . | . | 26 | . | .
O=C1OC2CCC1(c1ccccc1)C2 (centres undefined) | 6 | -28 | -1 | 7 | 110 | -22
COc1cccc(-c2cn3nc4c(nc3n2)CCCC4)c1 | 2 | 11 | 27* | 10 | 81 | 3 | FAK inh conf=0
O=C(O)[C@@H]1[C@H](C(=O)NCc2cccnc2)[C@@H]2CC[C@H]1O2 | . | . | . | -4 | . | .
COc1ccc2cc(S(=O)(=O)N3CCCCC3)ccc2c1S(=O)(=O)N1CCCCC1 | 8 | -2 | 0 | -2 | 102 | -9
SMILES | Candida biofilm | ERb SRC1 inh | FAK inh | Smad3 FoxH1 inh | ERa SRC1 pot | ERa coact inh | others
COCc1cc(C)nc2sc(C(=O)OC)c(N)c12 | . | . | 1 | . | . | .
CCOC(=O)c1sc2c(c1C)C(c1cccs1)C1=C(CCCC1=O)N2 (centres undefined) | 7 | 3 | 24* | 4 | 99 | 3 | FAK inh conf=19*
Cc1ccc(C)c(NC(=O)NCc2ccc(Cl)cc2)c1 | . | . | . | 4 | . | .
Cn1nc(C(=O)Nc2cccc(C(F)(F)F)c2)c2ccccc2c1=O | . | . | 0 | . | . | .
Cc1cc(-c2csc(NC(=O)c3ccc(=O)n(C)n3)n2)c(C)n1CC1CCCO1 (centres undefined) | 7 | 23 | 22* | 3 | 49 | 31 | FAK inh conf=5
O=C(Nc1ccc(N2CCCC2)cc1)C(c1ccccc1)c1ccccc1 | 2 | 27 | 46* | 8 | 7 | 60* | FAK inh conf=29*
COCCn1nnnc1CN1CCC(O)(c2cccc(C(F)(F)F)c2)CC1 | 10 | -3 | . | 11 | 111 | -14
COC(=O)c1c(C)[nH]c(O)c1C=Nc1ccc(C(C)C)cc1 | . | . | 29* | . | . | . | FAK inh conf=10
N#Cc1ccccc1/C=N/Nc1nc(-c2ccccc2)c2cc(Cl)ccc2n1 | . | . | 50* | . | . | . | FAK inh conf=34*
CC(C)Cn1[nH]c2c3c(ccc2c1=O)C(=O)c1ccccc1C3=O | . | . | 27* | . | . | . | FAK inh conf=6
Cc1csc(=Nc2ccc(S(=O)(=O)N3CCOCC3)cc2)n1Cc1ccco1 | 1 | 5 | -6 | 5 | 104 | -9
Cc1c(Br)cc(C(=O)NC2CCCCC2)c(C)c1C | -1 | -3 | 5 | -8 | 97 | 0
COc1cccc(C(=O)Nc2c(C(N)=O)oc3ccccc23)c1 | 13 | 90*[fluorescence artefact?] | 21* | -5 | 81 | 1 | FAK inh conf=8
COc1ccc(NC(=O)C2CCN(C(=O)c3ccccc3)CC2)c(OC)c1 | 9 | 0 | -5 | 8 | 110 | -9
CCOC(=O)c1cc2sc(C)cc2n1CCCN1C(=O)c2ccccc2C1=O | 3 | -13 | -11 | 9 | 97 | -3
Cc1ccc2cc3cc(C(=O)NCc4ccco4)oc3nc2c1 | 4 | 37 | 21* | 7 | 140 | 53*[fluorescence artefact?] | FAK inh conf=5
CCOC(=O)c1c(C)c(C(=O)NCc2ccccc2OC)c(C)n1C | 4 | 7 | 46* | -19 | 90 | 7 | FAK inh conf=-3
Cc1ccccc1CN1C2=NCCN2C(=O)C2=C1CCN(Cc1ccccc1)C2 | . | . | . | 7 | . | .
Cc1cc(SCC(=O)NC(=O)NCc2ccco2)nc2ccccc12 | 10 | 5 | -4 | 8 | 127 | 9
O=C(Cc1ccc(S(=O)(=O)N2CCOCC2)s1)Nc1nc2c(s1)CCCC2 | 4 | 81*[fluorescence artefact?] | 23* | 4 | 23 | 83* | FAK inh conf=4
Cc1nc(NC(=O)c2ccccc2)sc1-c1csc(N)n1 | 6 | 7 | 11 | 0 | 101 | 8
CO/C([O-])=N/c1c[n+](-c2ccc(Cl)cc2)no1 | 4 | 1 | 0 | -1 | 95 | 4
O=C(c1ccco1)[C@@H]1[C@@H]2C(=O)N(c3ccc(F)cc3)C(=O)[C@@H]2C2c3ccccc3C=CN21 (some centres undefined) | 8 | 36 | 35* | 13 | 80 | 55*[fluorescence artefact?] | FAK inh conf=7
